Active and inactive are the calls of the source.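 Rule for the calls: active = any inhibition of parasite growth seen in the dose series, which yields a fitted potency; inactive = compounds showing no inhibition.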
assay: Inhibitors of Cruzain: Trypanosoma Cruzi Growth Inhibition Assay; conditions: T. cruzi in NIH/3T3, beta-gal CPRG absorbance, 4 d
Excerpt: Cruzain is a cysteine protease from the tropical parasite Trypanosoma cruzi. This assay protocol is for testing followup compounds for T. Cruzi growth inhibition. See following references for additional details: Jadhav A, et al. J Med Chem. 2010 Jan 14;53(1):37-51. Mott BT, et al. J Med Chem. 2010 Jan 14;53(1):52-60. Ferreira, et al. J Med Chem. 2010 Jul 8;53(13):4891-905. Bettiol E, et al. PLoS Negl Trop Dis. 2009;3(2):e384. Assay Provider: Shoichet, Brian; University of California, San Francisco and Ana Rodriguez, New York University School of Medicine. Screening Center PI: Austin, C.P. Screening Center: NIH Chemical Genomics Center [NCGC]
NIH/3T3 cells and parasites were harvested, washed once and resuspended in DMEM supplemented with 2% FBS and Pen-Strep-Glut. […] Different numbers of NIH/3T3 cells were seeded in 96-well plates. After 3 h, compounds were added at the indicated concentrations and mixed by pipetting. BZN tablets (Rochagan, Roche) dissolved in DMSO and 4uM Amphotericin B solution (Sigma-Aldrich) were used as positive controls. Different numbers of T. cruzi parasites were added in a final volume of 200 ul/well. […] Plates were incubated at 37 degrees C for 4 h and absorbance was read at 590 nm using a Tecan Spectra Mini plate reader. […] The IC50 was determined as the concentration at which the activity (absorbance) was half that in the absence of compound. […]

SMILES | Potency
Cc1ccc(OCCn2c(CCNC(=O)C3CCCCC3)nc3ccccc32)cc1 | 64 µM (active)

— PubChem BioAssay AID504656 (National Center for Advancing Translational Sciences (NCATS), 2011)
